target: ICAM4; assay: pooled miR-30 sensor sort-seq; sequence = guide strand; details: shRNA
Also: reference of the scale not given here.

Sequence	sensor-assay potency score (higher = more potent)
TTGAGCTGCACTGACTTCCCCG	0.304
TCGTAGGTCAAGGTCACGTTGG	-0.884
TTCATAGCTAGGCACTTGCATA	-1.17
TTTTTCTCGCTCAGCCGGCATA	-1.31
TAGCCCACCGGGAACACTGTAG	-0.579

target: ICOS; assay: as above; details: shRNA

Sequence	sensor-assay potency score (higher = more potent)
TAAACATCTCATAATTGGCAGA	-0.689
TTGACTGATACAGTCATTCTTC	0.168
TTGTGAATTATTATTCATCTTG	-0.481
TAGTATGATAGTGAAATGCGGA	-0.711
TAAACTACAACATAATCCCAGT	-0.438
TTGTGAAATATAAACATCTCAT	-0.925
TTGTGATTCATAAATATGCAAA	-1.24
TTTTGTCTTAGTGAGATCGCAG	-0.217
TACTGTACTGTACACATCCAGC	-0.859
TTTAAGAATCTTTCTAGCCAAA	-1.13
TTTGTCTTAGTGAGATCGCAGA	-0.78
TAAAATTTGTACACCTCCGTTG	-0.108

target: IDI2; assay: as above; details: shRNA

Sequence	sensor-assay potency score (higher = more potent)
TTTCGTTTCACTGGGATCCGGG	-0.0224
TAGTGATTTATACATGATGGGC	-1.3
TTATTTGTAAGCATATTACTGA	0.0641
TTTCTCAATGTTTTCGTTCAGA	-0.492
TTTCGTGTCCGACCTCTGCTGT	-0.749
ATTCTCATCCACAACAATCAGC	-0.745
TAAACGTCGAGTCACTTGGCTG	-1.26
TAGGATGCAAGATTGAATGTGT	0.9
TTTTCTTCCAGTTCTGCTGGGT	0.298
TTGTCATGAACACAATGTCCTC	-1.35
TAACCTTATCATTCTCATCCAC	-0.207
TTGTGAAGCTCCACAAACGGGG	-0.921

target: IER5; assay: as above; details: shRNA

Sequence	sensor-assay potency score (higher = more potent)
TTATGCAGCTTGATGCCGCCGC	-0.467
ATAAGGTCTTTCCACTTCGGGC	-1.59
TACAAAAATCAATACAACGAAG	-1.23
TAAAAATATATCTTTTCTCTAT	-0.862
TTATCGCAGCAGATCTGCCCGG	-0.618
TTCCAAGCTTGAACTCTTCTGT	0.444
TTCTTATGCAGCTTGATGCCGC	-0.805
TATCGCAGCAGATCTGCCCGGG	-0.199
TTGTAGATCTTGCCCAGAGAGA	-1.34
TTTCCTAGAGTAATCACAGGAT	0.282
TTCATGTCTCTCAGCACCGGCT	-0.831
